According to the supplement of paper PMC13380429:

Tested on: Vero E6 infected with SARS-CoV-2
Assay: inhibition of SARS-CoV-2 cytopathic effect; higher = more antiviral protection, active = above 15
Settings: 48 h

Measured: inhibition of SARS-CoV-2 cytopathic effect

COC1CCN(C(=O)c2cc(Cc3n[nH]c(=O)c4ccccc34)ccc2F)CC1
inactive: 1 nM -0.72% | 8.33 nM 7.33% | 100 nM 4.58% | 833.33 nM 3.41% | 10000 nM 4.58%

CC(C)c1ccc(NC(=O)c2cccs2)c(-c2nc3ccccc3[nH]c2=O)c1
inactive: 1 nM -1.18% | 8.33 nM -0.5% | 100 nM 0.48% | 833.33 nM -0.61% | 10000 nM -1.09%

CC(COc1ccccc1)N(CCCl)Cc1ccccc1 (stereo not given) [phenoxybenzamine]
inactive: 1 nM 2.45% | 8.33 nM 2.51% | 100 nM 1.57% | 833.33 nM 0.91% | 10000 nM -0.17%

COc1ccc(-c2csc(NC(=O)[C@H]3CCCCN3S(=O)(=O)c3ccc(C)cc3)n2)cc1
inactive: 1 nM 0.8% | 8.33 nM 2.33% | 100 nM 1.23% | 833.33 nM 2.63% | 10000 nM 1.27%

CN(C)CCOc1ccc(-c2nc(-c3ccncc3)c(-c3ccc4c(c3)CC/C4=N\O)[nH]2)cc1
inactive: 1 nM -0.13% | 8.33 nM -0.36% | 100 nM 2.34% | 833.33 nM -0.51% | 10000 nM 6.82%

CCCCCCCCCCCCCCCC=O [1-hexadecanal]
inactive: 1 nM 0.5% | 8.33 nM 2.85% | 100 nM -0.54% | 833.33 nM -0.08% | 10000 nM 1.56%

Cc1[nH]c(/C=C2\C(=O)Nc3ccc(S(=O)(=O)Cc4c(Cl)cccc4Cl)cc32)c(C)c1C(=O)N1CCC[C@@H]1CN1CCCC1
inactive: 1 nM -0.63% | 8.33 nM -2.66% | 100 nM -1.94% | 833.33 nM 1.33%
active: 10000 nM 50.2%

CCN(CC)C(=O)Nc1ccc(OCC(O)CNC(C)(C)C)c(C(C)=O)c1 (stereo not given) [celiprolol]
inactive: 1 nM -3.29% | 8.33 nM 0.91% | 100 nM -0.73% | 833.33 nM -0.15% | 10000 nM -0.87%

C[C@]12CCC(=O)C=C1[C@@H]1C[C@@H]1[C@H]1[C@@H]3[C@@H]4C[C@@H]4[C@@]4(CCC(=O)O4)[C@@]3(C)CC[C@@H]12 [drospirenone]
inactive: 1 nM -10.6% | 8.33 nM -1.07% | 100 nM -3.16% | 833.33 nM 0.94% | 10000 nM 5.09%
